Screening data (PubChem BioAssay)
Compounds with a hit are over-represented: about 1.8% of the library has one in this group of screens.
RGS4 inh – Inhibitors of Regulator of G Protein Signaling (RGS) 4: qHTS. Transcreener GDP fluorescence polarization, RGS4-accelerated GTP hydrolysis. Potency, µM (titrated, usually from 114 µM), for inactives: at the highest dose activity change, negative = inhibition, hits mostly inhibitors. 390,000 compounds, 0.039% hits; further: on the % scale 0 is the no-effect control and ±100 the full control effect; nearly all actives have a fitted effect of over 75% in size
Target sequence (P49798 whole entry, looked up): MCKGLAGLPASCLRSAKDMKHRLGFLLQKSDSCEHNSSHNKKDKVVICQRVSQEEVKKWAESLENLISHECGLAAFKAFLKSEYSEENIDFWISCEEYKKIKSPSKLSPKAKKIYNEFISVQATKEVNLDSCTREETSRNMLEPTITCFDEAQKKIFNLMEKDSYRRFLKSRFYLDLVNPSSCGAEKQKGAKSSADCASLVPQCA
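MLSMR compounds (23 nl, pin-transferred) preincubated 10 min at room temperature with a 500nM (2x) first reagent, then RGS4 at 900nM (2x) plus Transcreener GDP mix added; fluorescence polarization (620/688 nm) read before and after 90 min at 30 °C.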
PTHR1 ag – qHTS for PTHR1 Agonists: Primary Screen. Parathyroid hormone/parathyroid hormone-related peptide receptor (Homo sapiens), Q03431. HEK293 GP2 PTHR1 cells, GloSensor cAMP luminescence, 1 h. Potency, µM (top dose mostly 115 µM), inactives show at the top dose activation, hits mostly activators. 410,000 compounds, 0.075% hits; further: nearly all actives have a fitted effect of over 55% in size
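HEK-293-derived GP2 cells expressing PTHR1 and a GloSensor cAMP reporter, 3,000/well, plated overnight, given luciferin plus IBMX (each 0.5 mM as added) for 1 h at 37 °C, then compound for 1 h at 37 °C. Luminescence was read after 15 min at room temperature.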
GLP1R ag – qHTS of GLP-1 Receptor Agonists; Glucagon-like peptide 1 receptor (Homo sapiens), P43220; HEK293 GLP-1R CRE-luciferase, luminescence, 4-6 h; cells express a hypersensitive GLP-1R form; Potency, µM (highest dose often 45.6 µM), for inactives: at the top dose activation, hits mostly activators; 380,000 compounds, 0.007% hits; AID 624172, 2012; further: % of control where 0% means no effect
Target sequence (P43220 whole entry, looked up): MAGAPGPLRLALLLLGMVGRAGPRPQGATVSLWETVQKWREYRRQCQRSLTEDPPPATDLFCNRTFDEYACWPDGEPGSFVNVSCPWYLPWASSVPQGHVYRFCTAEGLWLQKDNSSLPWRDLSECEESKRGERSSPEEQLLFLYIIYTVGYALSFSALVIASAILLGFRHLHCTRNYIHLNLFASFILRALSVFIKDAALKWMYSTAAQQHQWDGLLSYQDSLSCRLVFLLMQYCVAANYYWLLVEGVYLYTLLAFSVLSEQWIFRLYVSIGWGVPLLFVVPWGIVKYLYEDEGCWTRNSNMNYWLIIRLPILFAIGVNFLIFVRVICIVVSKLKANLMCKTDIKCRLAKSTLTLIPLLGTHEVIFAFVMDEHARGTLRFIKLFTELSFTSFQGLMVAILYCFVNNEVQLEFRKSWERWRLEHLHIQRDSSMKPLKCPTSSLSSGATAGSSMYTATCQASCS
HEK293 tox – qHTS of GLP-1 Receptor Inverse Agonists: Cytotox Screen; HEK293 cAMP-luciferase reporter cells, luminescence, 24 h; Potency, µM (top dose mostly 38.3 µM), without a hit: at the top dose activity change, negative = inhibition, actives largely listed as inhibitors; 410,000 compounds, 0.13% hits;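 further: loss of luciferase light is scored as toxicity; on the % scale 0 is the no-effect control and ±100 the full control effect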
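Seeding density was 200 cells/uL; after overnight-length (12 h) culture, 23 nL compounds went on for 24 h at 37 °C. Readout used a luciferase detection reagent, luminescence taken after 12 min at room temperature.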
GCN5L2 inh – qHTS Assay for Inhibitors of GCN5L2; Histone acetyltransferase KAT2A (Homo sapiens), Q92830; GCN5L2 HAT assay, ThioGlo1 CoA-SH fluorescence; Potency, µM (highest dose often 58.9 µM), for the others: at the highest dose activity change, negative = inhibition, actives largely listed as inhibitors; 390,000 compounds, 0.21% hits; further: on the % scale 0 is the no-effect control and ±100 the full control effect
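Enzyme at 20nM final was mixed with library compounds for 15 min at room temperature. Peptide H3(1-25) at 75uM, acetyl-CoA at 70uM and ThioGlo1 at 50uM were then added. Plates were read immediately and after 20 min (Ex340nm/Em540nm).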
GLP1R inv ag – qHTS of GLP-1 Receptor Inverse Agonists (Inhibition Mode) | Glucagon-like peptide 1 receptor (Homo sapiens), P43220 | HEK293 GLP-1R CRE-luciferase, luminescence, 24 h; GLP-1R form is constitutively active | Potency, µM (titrated, usually from 38.3 µM), inactives show top-dose activity change, negative = inhibition, most hits filed as inhibitors | 410,000 compounds, 1.6% hits | AID 624417, 2012; further: on the % scale 0 is the no-effect control and ±100 the full control effect; nearly all actives have a fitted effect of over 55% in size
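Inverse agonism was detected as reduced cAMP-driven luciferase luminescence after 24 h compound treatment. The cells were HEK293 clones expressing constitutively active human GLP-1R with the reporter. Reporter-only and GPR119 cell lines served as counterscreen controls.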
* marks the source's active call; other numbers are inactive results; i = inactive; ? = inconclusive; . = no result given; ! = not confirmed by another sample; [ ] = dose if it differs, or a comment. The call rests on the fitted dose curve; in most records, active means well fitted curve in the direction sought with a large enough effect; inconclusive means small, poorly fitted or top-dose-only effect, or another doubt; inactive means no such curve, though single readings can be large; an effect the other way counts as inactive or inconclusive. Potency means the concentration at half of the fitted maximal effect.

SMILES	RGS4 inh	PTHR1 ag	GLP1R ag	HEK293 tox	GCN5L2 inh	GLP1R inv ag
CN(C)CCO	.	.	?	.	3%	.
CCOc1cncc(/C=C/CCNC)c1	.	.	.	.	0%	.
CCC(Oc1ccccc1OC)C(=O)Nc1ccc2c(c1)OCCO2 (stereo not given)	5%	i	-3%	-13%	-1%	?
CCN1C(=O)/C(=C\c2ccc([N+](=O)[O-])s2)C(=O)NC1=S	.	.	.	.	8.9µM*	.
C=C(C)[C@H]1CN[C@H](C(=O)O)[C@H]1CC(=O)O	5%[56.9 µM]	-22%	-1%	0%	32µM*!	3%
CC12CCC(O)CC1CCC1C2CCC2(C)C(C3=CC(=O)OC3)CCC12O (stereo not given)	3%	i	-30%	?	.	1.1µM*
CC(C)CCC(=O)OC1CCC2C3CCC4=CC(=O)CC[C@]4(C)C3CC[C@]12C (stereo not given in full)	.	.	-4%	.	.	.
COc1cc(CC(C)N)cc2c1OCO2 (stereo not given)	.	.	-6%[96 µM]	.	.	.
CC(=O)OC1CC(OC2C(O)CC(OC3C(O)CC(O[C@H]4CC[C@]5(C)C6CC[C@]7(C)[C@@H](C8=CC(=O)OC8)[C@@H](O)C[C@]7(O)[C@@H]6CC[C@@H]5C4)OC3C)OC2C)OC(C)C1OC1OC(CO)C(O)C(O)C1O (stereo not given in full)	.	.	-11%	.	.	.
Cc1ccccc1OP(N)(=O)Oc1ccccc1C	9%	13%	2%	-9%	-3%	-29%
CC(C)(C)NCC(O)c1cc(Cl)c(N)c(C(F)(F)F)c1 (stereo not given)	.	.	27%	.	-4%	.
CC(=O)CC(c1ccccc1)c1c(O)c2cccc(O)c2oc1=O (stereo not given)	.	.	.	.	46%	.
COC(=O)/C=C/C(=O)N[C@@H]1CC[C@@]2(O)[C@H]3Cc4ccc(O)c5c4[C@@]2(CCN3CC2CC2)[C@H]1O5	.	.	.	.	6%	.
Cc1cccc(NP(=O)(Oc2ccccc2)Oc2ccccc2)c1C	-34%	-39%	5%	-13%	-9%	10µM*
Cc1ccc(SCCNC(=O)c2cccc([N+](=O)[O-])c2C)cc1	-18%	-38%	2%	72%	-9%	?
COc1cc(CCN)c(OC)cc1Br	.	.	-4%[96 µM]	.	.	.
CCCCOc1ccc(C(C)=O)cc1Cc1c(O)[nH]c(=S)[nH]c1=O	?	i	-6%	0%	?	-2%
Cc1ccc(OCC(=O)N2CCN(C3CCC(c4ccccc4)CC3)CC2)cc1 (stereo not given)	13%	-38%	9%	0%	-7%	11µM*
Cc1cccc(N(CC(=O)NCCSc2ccc(Cl)cc2)S(=O)(=O)c2ccccc2)c1C	-13%	i	.	-5%	-8%	10µM*
CC1Oc2cc3c(-c4c(O)cc(O)c5c(O)c6c(cc45)OC(C)C(C)C6=O)c(O)cc(O)c3c(O)c2C(=O)C1C (stereo not given)	?	-2%	0%	?	25µM*	13µM*
CC(=O)Oc1ccc(Cl)c2cccnc12	.	.	.	.	-9%	.
O=C1C=CC(=O)C(Cl)=C1	.	.	.	.	16µM*	.
CC12CCC3C4CCC(=O)C(O)=C4CCC3C1CCC2OC(=O)CCC1CCCC1 (stereo not given)	.	.	-4%	.	2%	.
COc1ccc2[nH]c(C)c(CCNCc3cn(C)c4ccccc34)c2c1	-1%	i	-4%	?	-2%	2.8µM*
CCC1/C=C/C=CCC(C)C(O)[C@@](C)(O)C(=O)C(C)C(O)C(C)C(=O)C(C)C(O)C(C)C=CC(=O)O[C@H]2C(C)C(CC1)O[C@]1(CCC(C)C(CC(C)O)O1)C2C (stereo not given in full)	.	.	.	.	-17%	.
SMILES	RGS4 inh	PTHR1 ag	GLP1R ag	HEK293 tox	GCN5L2 inh	GLP1R inv ag
Cc1cc(C)cc(OCC(O)CN2CCC(CN3C(=O)c4cccc5cccc(c45)C3=O)CC2)c1 (stereo not given)	-18%[11.4 µM]	-48%	-2%	?	-5%	?
CN1C(=O)C(Cc2ccccc2)C(=O)N(C)C1=O	6%	i	-2%	-14%	.	10%
Cc1ccc2sc(N(CCCN(C)C)C(=O)CCS(=O)(=O)c3ccccc3)nc2c1C	-32%	i	-3%	?	-1%	?
c1ccc(Nc2c3c(nc4ccccc24)CCC3)cc1	-13%	-35%	6%	?	-5%	11µM*
Cc1ccc(S(=O)(=O)N(CC(=O)NCCSc2ccc(Cl)cc2)c2ccccc2C)cc1	15%	i	.	-3%	-10%	11µM*
CCOC(=O)C1(CCOc2ccccc2)CCN(Cc2cccc(O)c2)CC1	1%	-12%	5%	-18%	1%	?
COc1ccc(CN2CCN(C(=O)COc3ccc4ccccc4c3)CC2)c(OC)c1	1%[56.9 µM]	i	-1%	-4%	-6%	10µM*
COC(=O)/C(C)=C\CC12OC(C)(C)C3CC(C=C4C(=O)c5c(OC)c6c(c(CC=C(C)C)c5OC431)OC(C)(CCC=C(C)C)C=C6)C2=O (stereo not given)	.	.	.	.	-27%	.
COC(=O)c1ccc(Cl)c(NC(=O)CN2CCN(Cc3ccccc3)CC2)c1	6%	-6%	-8%	-7%	0%	?
c1cc2c(cc1C1CCCCC1)c1c3n2CCCNC3CCC1 (stereo not given)	-21%	-14%[57.5 µM]	-22%	?	-1%	4µM*
Cc1ccc(NCc2cccn2-c2nnc(N3CCC(C(=O)NCc4ccc(OC(C)C)cc4)CC3)s2)cc1	24%	-25%	.	-16%	-12%	10µM*
O=P(Nc1ccccc1)(Oc1ccccc1)Oc1ccccc1	-26%	-10%	8%	-15%	-5%	?
CCOc1ccc2cc(C#N)c(=O)oc2c1	.	.	.	.	-17%	.
Clc1ccc(CS[C@@H](Cn2ccnc2)c2ccc(Cl)cc2Cl)cc1	.	.	0%[19.8 µM]	.	13µM*	.
